# An excerpt weighted towards active compounds, which were near 9.3% of everything screened.
# ELG1 genotox: induces genotoxicity in HEK293T cells with luciferase-tagged ELG1; HEK293T ELG1-luciferase reporter, luminescence, 16 h; Potency, µM (titrated, usually from 46 µM), for the others: top-dose activity change, positive = activation, hits mostly activators; 330,000 tested, 1.3% active; also: % of control where 0% means no effect; nearly all actives have a fitted effect of over 60% in size
#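 HEK293T cells expressing luciferase-tagged ELG1 were treated with compound or DMSO for 16 hr at 37°C. Luciferase activity was then read after 30 min with ONE-Glo at room temperature; rising signal flags genetic stress.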
# FLuc modulator: counter-screen for miR-21 project: firefly luciferase inhibitors or activators | P08659 | purified FLuc, Km substrates, luminescence inhibition | Potency, µM (doses to about 57.5 µM), for inactives: top-dose activity change, negative = inhibition, actives largely listed as inhibitors | 360,000 tested, 6.9% active | AID 588342;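 also: plate controls were vehicle for no effect and reference inhibitor for full effect; nearly all actives have a fitted effect of over 55% in size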
# Target sequence (P08659 whole entry, looked up): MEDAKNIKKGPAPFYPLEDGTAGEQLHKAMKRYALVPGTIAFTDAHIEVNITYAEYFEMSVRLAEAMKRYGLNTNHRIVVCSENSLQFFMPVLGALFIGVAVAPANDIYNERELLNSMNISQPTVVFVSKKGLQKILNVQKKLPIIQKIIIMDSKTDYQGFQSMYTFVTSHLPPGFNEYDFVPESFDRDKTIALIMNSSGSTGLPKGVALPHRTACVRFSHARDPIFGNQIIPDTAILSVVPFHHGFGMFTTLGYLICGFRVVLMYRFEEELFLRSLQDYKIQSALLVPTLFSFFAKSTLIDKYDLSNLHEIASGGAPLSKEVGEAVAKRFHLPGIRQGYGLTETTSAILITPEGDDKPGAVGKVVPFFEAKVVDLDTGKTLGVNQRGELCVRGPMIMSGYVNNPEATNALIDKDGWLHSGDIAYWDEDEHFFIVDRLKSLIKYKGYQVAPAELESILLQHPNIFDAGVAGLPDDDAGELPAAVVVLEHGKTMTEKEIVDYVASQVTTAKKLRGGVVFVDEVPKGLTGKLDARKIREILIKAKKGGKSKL
#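 Biochemical qHTS of compounds, final roughly 60 µM downward over six points, against 10 nM purified firefly luciferase using Km concentrations of substrates (10 uM D-luciferin, 10 uM ATP) in Tris acetate pH 7.5 buffer; luminescence output.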
# SMN2 splice up: increases expression of the SMN2 splice variant; HEK293 SMN2-luciferase splicing reporter, luminescence, 30-36 h; Potency, µM (series often up to 46.1 µM), without a hit: at the highest dose activity change, positive = activation, usual class: activators; 210,000 tested, 2.8% active; also: % of control where 0% means no effect; nearly all actives have a fitted effect of over 55% in size
#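 qHTS luciferase splicing reporter: luminescence rises when SMN2 exon 7 is included in transfected HEK293 cells. Compound exposure lasted 30-36 h at 37C, with 4.5 mM final sodium butyrate as control, followed by a ONE-Glo read.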
# ELG1 repair inh: blocks ELG1-dependent DNA repair in HEK293T cells. HEK293T ELG1-luciferase reporter, luminescence, 16 h; DNA damage induced by 5-fluorouridine. Potency, µM (titrated, usually from 46.1 µM), for the others: top-dose activity change, negative = inhibition, actives largely listed as inhibitors. 330,000 tested, 2.3% active; also: % is scaled to controls: 0 for no effect and ±100 for the full control effect; nearly all actives have a fitted effect of over 55% in size
#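 Overnight (16 hr) co-exposure of 2,000 cells/well to 5-fluorouridine and compound at 37 °C preceded detection. Luciferase was quantified via ONE-Glo luminescence; loss of signal denotes inhibition.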
# Rab9 prom act: Rab9 promoter activation; Huh7 Rab9 promoter-luciferase reporter, luminescence, 24 h; Potency, µM (doses to about 9.22 µM), without a hit: at the top dose activation, negative = inhibition, most hits filed as activators; 320,000 tested, 2.8% active; AID 485297; also: % of control where 0% means no effect; nearly all actives have a fitted effect of over 60% in size
#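 Steps: seed 1500 Huh7 Rab9-luc cells per well, rest 2 h at 37 °C; add compound in DMSO; incubate 24 h; add luciferase reagent, 10 min ambient; read luminescence.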
# NPC1 prom act: activates the NPC1 promoter; Huh7 NPC1 promoter luciferase reporter, 24 h; Potency, µM (highest dose often 9.22 µM), for inactives: at the highest dose activation, most hits filed as activators; 320,000 tested, 2.4% active; AID 485313; also: % of control where 0% means no effect; nearly all actives have a fitted effect of over 60% in size
#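 In 1536-well qHTS, Huh7 cells harboring an NPC1 promoter–luciferase construct received compound for 24 h; activation was quantified by luminescence following luciferase reagent addition.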
# Numbers without * were called inactive; ? = inconclusive; nt = no result given; [ ] = remark or other dose. Calls follow the shape of the dose curve; as a rule, active = well fitted curve in the direction sought with a large enough effect; inconclusive = small, poorly fitted or top-dose-only effect, or another doubt; inactive = no such curve, though single readings can be large; an effect the other way counts as inactive or inconclusive. Potency is read from the fitted curve at half-maximal effect.
SMILES,ELG1 genotox,FLuc modulator,SMN2 splice up,ELG1 repair inh,Rab9 prom act,NPC1 prom act
Cc1ccc(C(=O)Nc2ccc3c(c2)OCCO3)cc1,0.58µM*,0.43µM*,nt,?,0.32µM*,0.28µM*
COc1cccc(CC2(CO)CCCN(CC3=Cc4cc(Cl)ccc4OC3)C2)c1 (configuration not stated),-5%,-4%,nt,-18%,-3%,0%
Cc1ccc(S(=O)(=O)CCNC(=O)Cc2ccc(Cl)cc2)cc1,-3%,-3%,1%,-4%,-16%,0%
CCCCCc1ccc(-c2ccc(/C=C/C(N)=O)cc2)nc1,16%,4.8µM*,-1%,?,?,?
COC(=O)c1c(C)oc2ccc(N(C(=O)Oc3ccccc3)S(=O)(=O)c3ccc(C(C)(C)C)cc3)cc12,nt,2%,-29%,nt,nt,nt
Cc1ccc(NC(=O)c2ccc(S(=O)(=O)N3CCC(C)CC3)cc2)nc1,18µM*,?,nt,-13%,-5%,0%
Cc1csc(SCC(=O)NC(=O)C2CCCCC2)n1,8%,6%,-2%,4%,-4%,1%
O=C(OCn1nnc2ccccc2c1=O)c1ccc(N2CCOCC2)c([N+](=O)[O-])c1,-5%,-7%,0%,0%,0%,1%
O=C(Nc1ccc(Br)cc1)Nc1ccccc1F,?,4.8µM*,nt,?,2.8µM*,1.6µM*
COc1ccc(N(C)C(=O)c2cc3c(s2)-c2c(C)cccc2OC3)c(OC)c1,-7%,-5%,-31%,23µM*,0%,0%
Cc1ccc(-c2nn(-c3ccc(F)cc3)cc2C(=O)N(C)CC(=O)Nc2ccc(N3CCOCC3)cc2)cc1,3%,-6%,nt,?,-1%,-2%
COc1cc(CNc2nc(C)c([N+](=O)[O-])c(C)c2C#N)cc(OC)c1OC,1%,2%,-58%,7.3µM*,2%,-1%
COc1cccc(-c2noc(-c3ccc4c(c3)OCO4)n2)c1,1.8µM*,0.54µM*,nt,?,0.56µM*,2.5µM*
CCN(CC)CC[n+]1ccc2c(C)c3[nH]c4ccc(O)cc4c3c(C)c2c1,nt,nt,-41%[9.22 µM],nt,nt,nt
COc1ccc(-n2nnc(-c3nsc(NC(=O)c4cccc(C)c4)n3)c2C)cc1OC,nt,2%,nt,nt,nt,nt
CC(C)(C)c1ccc(S(=O)(=O)NCc2ccc3c(c2)CCN3C(=O)c2ccccc2)cc1,nt,-7%,nt,nt,nt,nt
O=C(NC12CC3CC(CC(C3)C1)C2)c1ccc([N+](=O)[O-])o1,-1%,?,nt,-15%,4%,1%
CC1=NOC(=O)/C1=C\c1ccc(-c2ccc(Br)cc2)o1,-3%,8.5µM*,-41%,-3%,-3%,-11%
CN(Cc1ccccc1)Cc1c(O)ccc2ccccc12,-3%,27µM*,nt,2%,0%,-1%
CS(=O)(=O)c1ccc2nc(NC(=O)c3cc([N+](=O)[O-])cc([N+](=O)[O-])c3)sc2c1,-2%,?,nt,-9%,2%,12%
COc1ccc(NC(=O)c2cccc(Oc3ccccc3)c2)cn1,10%,19µM*,nt,0%,10%,-12%
Cc1csc2ncnc(N3CCN(C(=O)Nc4ccc(OC(F)(F)F)cc4)CC3)c12,-6%,3%,nt,?,-9%,0%
CCOc1ccc(NC(=O)c2sc3nc(C)nc(N4CCOCC4)c3c2C)cc1,-24%,-13%,nt,13µM*,1%,-7%
CC(C)(C)NC(=O)COc1ccc(-c2ccccc2)cc1,?,19µM*,12%,?,23%,?
S=C(Nc1ccc(Cl)cc1Cl)N1CCCCC1,11%,?,30%,?,5%,18%
SMILES,ELG1 genotox,FLuc modulator,SMN2 splice up,ELG1 repair inh,Rab9 prom act,NPC1 prom act
Cc1ccc(C(=O)CSc2ccccn2)cc1,?,6.7µM*,?,?,3.5µM*,?
CCOc1ccccc1CNC(=O)CN1C(=O)C2CCCCN2c2ccc(C(=O)N(C)C)cc21 (configuration not stated),nt,4%,nt,nt,nt,nt
CCC(=O)Nc1ccc(C2C(=O)c3ccccc3C2=O)cc1,?,1.3µM*,nt,?,?,0.79µM*
O=C(Nc1ccc(F)cc1)c1nc2c(nnn2Cc2cccc3ccccc23)c(=O)[nH]1,-1%,27µM*,nt,-5%,0%,-4%
COc1ccccc1/C=C1\SC(=S)N(CCC(=O)Nc2ccc(C(=O)O)c(O)c2)C1=O,4%,6µM*,nt,-5%,5%,-1%
CC(=O)c1ccc(N2CCN(C3CCC(C(C)(C)C)CC3)CC2)cc1 (configuration not stated),1%,2%,nt,-8%,4%,0%
CC(=O)c1ccc(N2CCN(S(=O)(=O)c3c(C)[nH]c(C)c3C(=O)N3CCCCC3)CC2)cc1,0%[9.26 µM],-5%,nt,28%,-3%,3%
Cc1cccc(CSc2cn(CC(=O)N3CCCC3)c3ccccc23)c1,nt,15µM*,nt,nt,nt,nt
Cc1cccc(-c2noc(CN(C(=O)c3ccc(C)c(C)c3)C(C)C)n2)c1,nt,0%,-71%,nt,nt,nt
CCCNC(=O)/C=C/c1ccc(C(C)C)cc1,?,17µM*,?,?,28%,22%
CCOc1ccc(NC(=O)N2CCC(CN3CCc4ccccc4C3)CC2)cc1,nt,4%,nt,nt,nt,nt
COc1ccc(CCNC(=O)C2CC=CCC2C(=O)O)cc1 (configuration not stated),7%,0%,nt,-1%,0%,1%
O=C(OCC(=O)C12CC3CC(CC(C3)C1)C2)c1ccccn1,2%,?,nt,13%,4%,3%
Cc1[nH]c2ccccc2c1/C=N/Nc1ccc(F)cc1F,?,?,28%,?,?,22%
C=CCN(C(=O)c1csnn1)C(C(=O)NC1CCCC1)c1cccs1 (configuration not stated),0%,3%,nt,7%,0%,1%
Cc1ccc(C(=O)N2CCCC(CCC(=O)N3CCN(c4ccccn4)CC3)C2)cn1 (configuration not stated),-5%,-1%,nt,2%,-3%,2%
C/C(=N\Nc1ncnc2sc(C)c(C)c12)c1ccccn1,?,5.4µM*,nt,?,8%,?
Cc1cccc(C)c1Nc1nnc(SCc2nc3ccccc3s2)s1,?,6µM*,?,?,25%,6%
Cc1ccc(Cl)cc1NC1=C/C(=N\S(=O)(=O)c2cccs2)c2ccccc2C1=O,-27%,-3%,-84%,5.2µM*,-19%,-13%
O=C(COC(=O)C1CCN(S(=O)(=O)c2ccc3c(c2)OCCO3)CC1)Nc1cccc2ccccc12,-1%,?,14%,12%,2%,0%
